These results are taken from PubChem BioAssay (NCATS).

Molecules are shown by their SMILES. Inconclusive results are not listed. Where a call stands in place of a potency, no number is given. Activity calls are given as the source filed them. Calls come from the whole dose curve; as a rule, active = well fitted inhibition curve with a large enough effect; inconclusive = small, poorly fitted or top-dose-only effect; inactive = no such curve, though single readings can be large or run the other way.
Potency is the fitted concentration of half-maximal effect.

The subject of this assay is Zika virus NS2B-NS3 protease (unlinked). The assay is described as follows: Optimization of GU AMC qHTS for Zika virus inhibitors: Unlinked NS2B-NS3 protease assay (AID 1347151). Note: nearly all actives have a fitted effect of over 80% in size. The following applies: recombinant ZIKV NS2B-NS3 protease, fluorogenic AMC substrate; series mostly up to 52.5 µM. The gist of the method:
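In this qHTS, compounds acted on 25 nM unlinked Zika NS2B–NS3 in pH 8.0 Tris/Tween buffer. Cleavage of an AMC peptide ran 15 min at room temperature, to about 20% conversion.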
Background: qHTS replaces the single test concentration by a dilution series.
Take `Cc1cccc(C)c1NC(=O)C(C)N` (centres undefined): the Potency result is “inactive”. Under `Cc1ccc(=O)n(-c2ccccc2)c1` stands 26.7 µM (active); under `C[C@@H](O)[C@H]1C(=O)N2C(C(=O)O)=C(SCCN=CN)C[C@H]12`, “inactive”; under `OCCN1CCN(CCCN2c3ccccc3C=Cc3ccccc32)CC1`, “inactive”. Next, `c1cnc(N2CCN(Cc3ccc4c(c3)OCO4)CC2)nc1`: “inactive”; `COCC(=O)O[C@]1(CCN(C)CCCc2nc3ccccc3[nH]2)CCc2cc(F)ccc2[C@@H]1C(C)C`: “inactive”.

Turning to `CCc1cccc(N(C)C(N)=Nc2cccc3ccccc23)c1`, the Potency result is “inactive”. Take `C[N+](C)(C)CCOC(=O)CCC(=O)OCC[N+](C)(C)C`: the Potency result is “inactive”. Under `C#CCN(C)CCCOc1ccc(Cl)cc1Cl` stands “inactive”; under `CCO/C([O-])=N/c1c[n+](N2CCOCC2)no1`, “inactive”; under `O=C(O)CN(CCOCCOCCN(CC(=O)O)CC(=O)O)CC(=O)O`, “inactive”. On to `COc1ccc(CN(CCN(C)C)c2ccccn2)cc1`, for which the Potency entry is “inactive”. With `CC(C)NCC(O)c1cc(O)cc(O)c1` (centres undefined), the Potency entry is “inactive”.

For `CCCCNc1c(C(=O)OCC)c(C)nc2c1cnn2CC`, the Potency entry was “inactive”. Turning to `COC(=O)[C@@H](N)Cc1ccc(O)c(O)c1`, the Potency entry was “inactive”.

For the molecule `CN1CCN(CC(=O)N2c3ccccc3C(=O)Nc3cccnc32)CC1`, the Potency entry is “inactive”. In the case of `CCn1cc(C(=O)O)c(=O)c2cc3c(cc21)OCO3`, the Potency is 23.8 µM (active). Next, `CCCCNc1ccc(C(=O)OCCN(C)C)cc1`: “inactive”; `OCCN1CCN(CC/C=C2/c3ccccc3Sc3ccc(C(F)(F)F)cc32)CC1`: “inactive”; `CCNC(=O)N1CCN(CCCC(c2ccc(F)cc2)c2ccc(F)cc2)CC1`: “inactive”. For `CCN(CC)CCOCCOC(=O)C1(c2ccccc2)CCCC1`, the Potency entry is “inactive”. Next, `O=C1CC2(CCCC2)CC(=O)N1CCCCN1CCN(c2ncccn2)CC1`: “inactive”; `CSc1ccc(C(=O)c2[nH]c(=O)[nH]c2C)cc1`: “inactive”. Next, `CCN(CC)CCCN(c1ccccc1)C1Cc2ccccc2C1`: “inactive”.

For `CN(C)CCCN1c2ccccc2Sc2ccc(C(F)(F)F)cc21`, the Potency entry is “inactive”. `COc1ccc2c(c1OC)C(=O)O[C@@H]2[C@H]1c2c(cc3c(c2OC)OCO3)CCN1C`: the Potency result was “inactive”.

On to `CCc1c(C)[nH]c2c1C(=O)C(CN1CCOCC1)CC2` (centres undefined), for which the Potency entry is “inactive”. Regarding `CNCCCN1c2ccccc2CCc2ccccc21`, the Potency entry was “inactive”. With `Cc1ccc(S(=O)(=O)NC(=O)NN2CCCCCC2)cc1`, the Potency result was “inactive”. Next, `CN(C)C/C=C(/c1ccc(Br)cc1)c1cccnc1`: “inactive”; `Cc1scc2c1N(C(=O)CN1CCN(C)CC1)c1ccccc1NC2=O`: “inactive”; `C[N+](C)(C)CCCCCCCCCC[N+](C)(C)C`: “inactive”.

In the case of `Fc1ccc(C(c2ccc(F)cc2)N2CCN(C/C=C/c3ccccc3)CC2)cc1`, the Potency entry is “inactive”.

On to `CC(=O)[C@]1(O)Cc2c(O)c3c(c(O)c2[C@@H](O[C@H]2C[C@H](N)[C@H](O)[C@H](C)O2)C1)C(=O)c1ccccc1C3=O`, for which the Potency result is “inactive”.
